The text below walks through data of PMC7819943, “Rice protein-binding microarrays: a tool to detect cis-acting elements near promoter regions in rice”.

Whole data set: some 35,000 sequences, median “fluorescence intensity (a.u.)” near 10,000, cut for the highest 2% near 52,000. The entries come from a sample that favours the highest values as a whole.

This test concerns the target T1, OsWOX13 (Oryza sativa, UniProt Q5QMM3 1-267).
T1 sequence: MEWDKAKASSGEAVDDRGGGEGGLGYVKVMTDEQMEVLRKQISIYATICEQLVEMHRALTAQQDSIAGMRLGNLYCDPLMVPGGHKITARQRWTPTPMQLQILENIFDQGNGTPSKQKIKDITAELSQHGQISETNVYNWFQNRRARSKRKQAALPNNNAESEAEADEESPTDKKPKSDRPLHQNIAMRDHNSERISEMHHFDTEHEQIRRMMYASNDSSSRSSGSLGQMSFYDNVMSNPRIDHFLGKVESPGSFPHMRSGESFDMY
The experiment in a line: protein-binding microarray (RPBM); PBS, 2% BSA, 51.3 ng/ul salmon testes DNA, 50 uM zinc acetate, 200 nM TF, 25 C, 1 h; high values mean tight binding. Conditions: protein: recombinant; tags: N-terminal polyhistidine and DsRed monomer fusion (pET32a); label: CyDye5-dUTP incorporated in the synthesized complementary strand; 3' TTTTT single-stranded linker to array surface; dsDNA, one strand shown. A digest of the protocol:
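The binding signal is fluorescence intensity per array feature (arbitrary units). Readings came from an Axon 4000B scanner after a washed, 2% BSA-blocked, double-stranded custom Agilent array had been incubated for 1 h at 25 °C with 200 nM protein and 50 µM zinc acetate. The protein was a Ni–NTA-purified transcription factor fused N-terminally to polyhistidine and DsRed, expressed in E. coli BL21-CodonPlus.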
Consider “TAGATAGATAGAATTGAATGGTGACCTCAGCTCCAGCTTCCGGAGTCACCTAGTGCAG”, for which the binding signal was 16200 fluorescence intensity (a.u.).

“AGTCGAGTCAACTTAATTAACTTAACTTCAACCGTCGCTACGGAGTCACCTAGTGCAG”: the binding signal was 5940 fluorescence intensity (a.u.).

In the case of “TGGTTAATTTAGCTTCTCCCCTTTCTCGTGTCCTTAGATTCGGAGTCACCTAGTGCAG”, the binding signal is 10200 fluorescence intensity (a.u.).

As to “CCAATAATAACACTGATCACTGATCAATCATGGCATCATGCGGAGTCACCTAGTGCAG”, the binding signal was 16000 fluorescence intensity (a.u.).

In the case of “GTGATCACCCTTTGATTGACCCGCACCCGCATCCCTTTCCCGGAGTCACCTAGTGCAG”, the binding signal was 35500 fluorescence intensity (a.u.).

As for “TACACCTTTGACAGACAACAAAGCATTGAATCTTCTATGCCGGAGTCACCTAGTGCAG”, the binding signal was 5260 fluorescence intensity (a.u.).

As to “GTTTAATTAAAATCCACCAACAATGACAATTTAATAGGTGCGGAGTCACCTAGTGCAG”, the binding signal was 32300 fluorescence intensity (a.u.).

As for “TCAAACTTACATAATTTACATGCCATGTTATCCAATATGCCGGAGTCACCTAGTGCAG”, the binding signal is 11100 fluorescence intensity (a.u.).

In the case of “AATGAATGACTGTCACAGTTCGATGATGTGACTATATATGCGGAGTCACCTAGTGCAG”, the binding signal is 16600 fluorescence intensity (a.u.).

On to “ATTAATTAAAGCTAATTAAACGATGTTGTTTATTAGGCTTCGGAGTCACCTAGTGCAG”, for which the binding signal is 58700 fluorescence intensity (a.u.).

As for “TTCGATTGATTGATAGTTGATTGTGTGTTTACAATTGAACCGGAGTCACCTAGTGCAG”, the binding signal was 52600 fluorescence intensity (a.u.).

“TGTATTGCCTAATTAATTTTATGCGCCTTTAATTTACTGCCGGAGTCACCTAGTGCAG”: the binding signal is 16800 fluorescence intensity (a.u.).

“GCCTAATTAGTCCATGATTAGCTATAAGTGCTACAATAACCGGAGTCACCTAGTGCAG”: the binding signal is 28100 fluorescence intensity (a.u.).

Turning to “AGGGTAATTACACATTTAACCCTATTTTAAGGTCTAACTACGGAGTCACCTAGTGCAG”, the binding signal was 18400 fluorescence intensity (a.u.).

Consider “GACATTAATTAATTTAAATTAACGCTCACTGTTCATCGCCCGGAGTCACCTAGTGCAG”, for which the binding signal was 65500 fluorescence intensity (a.u.).

With “ATATAAATATTAGTAATCAATTGAGGGAACATTTGATTTGCGGAGTCACCTAGTGCAG”, the binding signal was 11300 fluorescence intensity (a.u.).

As for “ATATATATATATATATATATATATATATATATAAACCCAACGGAGTCACCTAGTGCAG”, the binding signal was 24000 fluorescence intensity (a.u.).

For the sequence “TGGGATAATTAACTCGTAATGATCCCCAAATGCGTGCGTACGGAGTCACCTAGTGCAG”, the binding signal is 28300 fluorescence intensity (a.u.).

With “GTTTTAATTGTTTTACTGATTTGCAAATGAGTCTGGGATGCGGAGTCACCTAGTGCAG”, the binding signal is 63500 fluorescence intensity (a.u.).

“AGCCCCTAAGCCAATCAATTAGCAGGCATCTTTACTCCTACGGAGTCACCTAGTGCAG”: the binding signal was 18500 fluorescence intensity (a.u.).

As to “TCTAAACTAATCTAATCTAGCAACGCGATTTAGCCGATACCGGAGTCACCTAGTGCAG”, the binding signal was 9190 fluorescence intensity (a.u.).

For the sequence “GTCTAATTGTGATTTTATATTTTAATTAATTATATATTGTCGGAGTCACCTAGTGCAG”, the binding signal was 34800 fluorescence intensity (a.u.).

As for “AATATGATTGCTTTGTGGGTGTATGGTTCATTTTCAATGGCGGAGTCACCTAGTGCAG”, the binding signal was 47700 fluorescence intensity (a.u.).

For the sequence “TACTAATTTAGAGTATTAAACATAAACTAATAATAAAAGTCGGAGTCACCTAGTGCAG”, the binding signal was 9830 fluorescence intensity (a.u.).

For “GCGAACTTAATTGCTGCTAGAATGCTGCTGAAATTGGTGACGGAGTCACCTAGTGCAG”, the binding signal is 8360 fluorescence intensity (a.u.).

For the sequence “TCCACTAATATTAACCAATAGACAGATATACTATCACAGTCGGAGTCACCTAGTGCAG”, the binding signal is 10800 fluorescence intensity (a.u.).

As for “ATAAACTGGAACAGAAGGCCAGGCGGAAATAAACTGGACACGGAGTCACCTAGTGCAG”, the binding signal is 6490 fluorescence intensity (a.u.).

Consider “CAATGATTGGACTAAAGAAAATGCTAATATTAATGGTATGCGGAGTCACCTAGTGCAG”, for which the binding signal is 52300 fluorescence intensity (a.u.).

In the case of “TACCATGATTGGGCTGCAACTAAATTGACAGGTCAGCCATCGGAGTCACCTAGTGCAG”, the binding signal was 60400 fluorescence intensity (a.u.).

As for “ACACTAATTAGGGAGATAATCTCTCTTGTGGTGTTTGTGTCGGAGTCACCTAGTGCAG”, the binding signal is 52300 fluorescence intensity (a.u.).

As for “AAAATTGACTAGAGTGCTCTCACAAAATAAACTAGAGAGACGGAGTCACCTAGTGCAG”, the binding signal is 7000 fluorescence intensity (a.u.).

Turning to “GCATAGATTATTATGCAGAAAGTTCATGTATATGACCAGCCGGAGTCACCTAGTGCAG”, the binding signal is 6640 fluorescence intensity (a.u.).

For the sequence “GATGTGATTGAAAGTTTGTGTGTGTATGACAGTTTGATGTCGGAGTCACCTAGTGCAG”, the binding signal was 61700 fluorescence intensity (a.u.).

As for “AGTTAATGAAATAATGCCAGCCTGCTGTCTTCTGATTATCCGGAGTCACCTAGTGCAG”, the binding signal is 6010 fluorescence intensity (a.u.).

On to “TTTCAGCACATCATTCCAATTTCAATCATATTTCCAAACTCGGAGTCACCTAGTGCAG”, for which the binding signal is 4200 fluorescence intensity (a.u.).

Take “ATAAATTTTATAAACTTGACTGCCTCTGGTTGTATATGCACGGAGTCACCTAGTGCAG”: the binding signal was 23900 fluorescence intensity (a.u.).

With “ATGAAATCAAGGTTTTGCAAATTGAAATCCATGTTTTGGTCGGAGTCACCTAGTGCAG”, the binding signal was 8140 fluorescence intensity (a.u.).

Turning to “TAGGTGACAGTTTATTTAATGCTATTGACACTATTCTAGCCGGAGTCACCTAGTGCAG”, the binding signal is 8640 fluorescence intensity (a.u.).

On to “TGAAATTAATTTGATGTGATAGATTTCTAGGTTTTCTTTGCGGAGTCACCTAGTGCAG”, for which the binding signal was 64300 fluorescence intensity (a.u.).

Regarding “CATAAATCATTTCTTTTGTTTTCAAACTAAGCATATTTGACGGAGTCACCTAGTGCAG”, the binding signal is 4540 fluorescence intensity (a.u.).

For “TGGTGTAGGGTTATGATTGGATGAGTAGTGGAGGTAGGTACGGAGTCACCTAGTGCAG”, the binding signal is 8550 fluorescence intensity (a.u.).

Regarding “GGTAATAGAGAGACCACTAATAAAGATTGTTGTACCTGTGCGGAGTCACCTAGTGCAG”, the binding signal was 3690 fluorescence intensity (a.u.).

As for “TTGACATCATCATTGACGTGATAGATATAGTATATTAGACCGGAGTCACCTAGTGCAG”, the binding signal is 17000 fluorescence intensity (a.u.).

Consider “CTCGTTAGATTTTGATCAATGATTAGTCCAAATTATACATCGGAGTCACCTAGTGCAG”, for which the binding signal was 15200 fluorescence intensity (a.u.).

Consider “TTAAAATTATGTTTGAAAATTTAAATTTTAGACGCGGCTTCGGAGTCACCTAGTGCAG”, for which the binding signal is 14900 fluorescence intensity (a.u.).

Regarding “ATGCAGTAATTAATCAATTAACTAATTAACTCACCCCATGCGGAGTCACCTAGTGCAG”, the binding signal is 47800 fluorescence intensity (a.u.).

Regarding “TCATGATTAAGATGGGCTCACTATGTAATTTTATTTATAACGGAGTCACCTAGTGCAG”, the binding signal was 8240 fluorescence intensity (a.u.).
